Source: PMC12820563, “FoxP3 forms a head-to-head dimer in vivo and stabilizes its multimerization on adjacent microsatellites”
In all, about 16,000 sequences were measured (“rpm ratio (pull-down/input)”: median about 0.94, highest 2% from about 1.7 on). The list comes from a sample in which the highest values are over-represented; it also holds similar and randomly drawn sequences.

Each sequence was assayed against T1, MBP-FoxP1dN (Mus musculus, UniProt P58462 326-579) (assay: PD-seq (MBP pull-down with sequencing); 20 mM Tris-HCl pH 7.5, 100 mM NaCl, 1.5 mM MgCl2, 0.4 uM protein, 0.1 uM dsDNA library, 30 min, room temperature, amylose pull-down; high values mean tight binding). Settings: protein: recombinant; tags: His6-MBP; chain copies: 2; dsDNA, one strand shown.
T1 sequence: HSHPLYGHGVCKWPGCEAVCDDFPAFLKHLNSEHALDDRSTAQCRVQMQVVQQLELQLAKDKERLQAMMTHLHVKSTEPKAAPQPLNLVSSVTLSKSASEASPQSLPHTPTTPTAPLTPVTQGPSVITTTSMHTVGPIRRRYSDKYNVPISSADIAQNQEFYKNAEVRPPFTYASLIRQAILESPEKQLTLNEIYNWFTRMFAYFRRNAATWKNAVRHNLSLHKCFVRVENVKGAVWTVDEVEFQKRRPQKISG
Procedure, shortened: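 Binding is given as reads-per-million enrichment, pull-down over input, with replicates pooled. The bait was an N-terminus-lacking mouse FoxP3 or FoxP1 fragment with a His6-MBP tag, expressed in E. coli and used at 0.4 µM with 0.1 µM Klenow-filled degenerate double-stranded DNA library for 30 min at room temperature in Tris pH 7.5 buffer with NaCl and MgCl2. Amylose resin pull-down with three washes was followed by proteinase K release, PCR barcoding and Illumina sequencing.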
For “GATGATTGTTCTCCCAGCTGATGAATTATGATGATCGAGTAAACAAATTTTCCTAATCTTTCTGTTCAAGCGCCATCTAC”, the binding signal was 1.15 RPM ratio (pull-down/input). In the case of “GATGATTGTTCTCCCAGCTGATGAATTAAACAAATCGAGTAAACAAATTTTCCTAATCTTTCTGTTCAAGCGCCATCTAC”, the binding signal is reported as 2.02 RPM ratio (pull-down/input). For “GATGATTGTTCTCCCAGCTGATGAATTGATAGCTTCGAGTAAACAAATTTTCCTAATCTTTCTGTTCAAGCGCCATCTAC”, the binding signal was 0.923 RPM ratio (pull-down/input). In the case of “GATGATTGTTCTCCCAGCTGATGAATTTCTACATTCGAGTAAACAAATTTTCCTAATCTTTCTGTTCAAGCGCCATCTAC”, the binding signal is reported as 0.939 RPM ratio (pull-down/input). In the case of “GATGATTGTTCTCCCAGCTGATGAATTATTTACTTCGAGTAAACAAATTTTCCTAATCTTTCTGTTCAAGCGCCATCTAC”, the binding signal is reported as 2.15 RPM ratio (pull-down/input). In the case of “GATGATTGTTCTCCCAGCTGATGAATTAGGTGATTCGAGTAAACAAATTTTCCTAATCTTTCTGTTCAAGCGCCATCTAC”, the binding signal is reported as 1.06 RPM ratio (pull-down/input). “GATGATTGTTCTCCCAGCTGATGAATTACTCCTCTCGAGTAAACAAATTTTCCTAATCTTTCTGTTCAAGCGCCATCTAC” was tested, and the binding signal was 1.05 RPM ratio (pull-down/input). In the case of “GATGATTGTTCTCCCAGCTGATGAATTGAATCTGTCGAGTAAACAAATTTTCCTAATCTTTCTGTTCAAGCGCCATCTAC”, the binding signal is reported as 0.897 RPM ratio (pull-down/input). With “GATGATTGTTCTCCCAGCTGATGAATTCGTGTATTCGAGTAAACAAATTTTCCTAATCTTTCTGTTCAAGCGCCATCTAC” the binding signal was 1.35 RPM ratio (pull-down/input). “GATGATTGTTCTCCCAGCTGATGAATTTGTTATCTCGAGTAAACAAATTTTCCTAATCTTTCTGTTCAAGCGCCATCTAC” was tested, and the binding signal was 1.76 RPM ratio (pull-down/input). For “GATGATTGTTCTCCCAGCTGATGAATTTCCTATGTCGAGTAAACAAATTTTCCTAATCTTTCTGTTCAAGCGCCATCTAC”, the binding signal was 0.811 RPM ratio (pull-down/input). With “GATGATTGTTCTCCCAGCTGATGAATTGCGGCTATCGAGTAAACAAATTTTCCTAATCTTTCTGTTCAAGCGCCATCTAC” the binding signal was 1.02 RPM ratio (pull-down/input). For “GATGATTGTTCTCCCAGCTGATGAATTGAATTTGTCGAGTAAACAAATTTTCCTAATCTTTCTGTTCAAGCGCCATCTAC”, the binding signal was 0.98 RPM ratio (pull-down/input). For “GATGATTGTTCTCCCAGCTGATGAATTCCATGTGTCGAGTAAACAAATTTTCCTAATCTTTCTGTTCAAGCGCCATCTAC”, the binding signal was 0.939 RPM ratio (pull-down/input). With “GATGATTGTTCTCCCAGCTGATGAATTAGTGAGATCGAGTAAACAAATTTTCCTAATCTTTCTGTTCAAGCGCCATCTAC” the binding signal was 0.857 RPM ratio (pull-down/input). “GATGATTGTTCTCCCAGCTGATGAATTTGTGTTCTCGAGTAAACAAATTTTCCTAATCTTTCTGTTCAAGCGCCATCTAC” was tested, and the binding signal was 1.48 RPM ratio (pull-down/input). “GATGATTGTTCTCCCAGCTGATGAATTCGGGATTTCGAGTAAACAAATTTTCCTAATCTTTCTGTTCAAGCGCCATCTAC” was tested, and the binding signal was 0.851 RPM ratio (pull-down/input). In the case of “GATGATTGTTCTCCCAGCTGATGAATTTTCTTTGTCGAGTAAACAAATTTTCCTAATCTTTCTGTTCAAGCGCCATCTAC”, the binding signal is reported as 1.11 RPM ratio (pull-down/input). For “GATGATTGTTCTCCCAGCTGATGAATTATTTTTTTCGAGTAAACAAATTTTCCTAATCTTTCTGTTCAAGCGCCATCTAC”, the binding signal was 1.5 RPM ratio (pull-down/input). With “GATGATTGTTCTCCCAGCTGATGAATTTATATGATCGAGTAAACAAATTTTCCTAATCTTTCTGTTCAAGCGCCATCTAC” the binding signal was 1.14 RPM ratio (pull-down/input). For “GATGATTGTTCTCCCAGCTGATGAATTCCTATCTTCGAGTAAACAAATTTTCCTAATCTTTCTGTTCAAGCGCCATCTAC”, the binding signal was 0.802 RPM ratio (pull-down/input). For “GATGATTGTTCTCCCAGCTGATGAATTCTAATTGTCGAGTAAACAAATTTTCCTAATCTTTCTGTTCAAGCGCCATCTAC”, the binding signal was 1.29 RPM ratio (pull-down/input). For “GATGATTGTTCTCCCAGCTGATGAATTGCTGTTATCGAGTAAACAAATTTTCCTAATCTTTCTGTTCAAGCGCCATCTAC”, the binding signal was 1.85 RPM ratio (pull-down/input). With “GATGATTGTTCTCCCAGCTGATGAATTGTTGTTGTCGAGTAAACAAATTTTCCTAATCTTTCTGTTCAAGCGCCATCTAC” the binding signal was 3.2 RPM ratio (pull-down/input). For “GATGATTGTTCTCCCAGCTGATGAATTTGAGCTTTCGAGTAAACAAATTTTCCTAATCTTTCTGTTCAAGCGCCATCTAC”, the binding signal was 0.854 RPM ratio (pull-down/input). With “GATGATTGTTCTCCCAGCTGATGAATTTGCAATATCGAGTAAACAAATTTTCCTAATCTTTCTGTTCAAGCGCCATCTAC” the binding signal was 1.34 RPM ratio (pull-down/input). For “GATGATTGTTCTCCCAGCTGATGAATTTATGTGATCGAGTAAACAAATTTTCCTAATCTTTCTGTTCAAGCGCCATCTAC”, the binding signal was 1.21 RPM ratio (pull-down/input). “GATGATTGTTCTCCCAGCTGATGAATTCGCGCAGTCGAGTAAACAAATTTTCCTAATCTTTCTGTTCAAGCGCCATCTAC” was tested, and the binding signal was 0.818 RPM ratio (pull-down/input). In the case of “GATGATTGTTCTCCCAGCTGATGAATTTATCAGATCGAGTAAACAAATTTTCCTAATCTTTCTGTTCAAGCGCCATCTAC”, the binding signal is reported as 1.03 RPM ratio (pull-down/input). With “GATGATTGTTCTCCCAGCTGATGAATTTCTGTCTTCGAGTAAACAAATTTTCCTAATCTTTCTGTTCAAGCGCCATCTAC” the binding signal was 0.89 RPM ratio (pull-down/input). For “GATGATTGTTCTCCCAGCTGATGAATTGGTATTTTCGAGTAAACAAATTTTCCTAATCTTTCTGTTCAAGCGCCATCTAC”, the binding signal was 2.46 RPM ratio (pull-down/input). For “GATGATTGTTCTCCCAGCTGATGAATTATTTATCTCGAGTAAACAAATTTTCCTAATCTTTCTGTTCAAGCGCCATCTAC”, the binding signal was 1.76 RPM ratio (pull-down/input). For “GATGATTGTTCTCCCAGCTGATGAATTGTACTCATCGAGTAAACAAATTTTCCTAATCTTTCTGTTCAAGCGCCATCTAC”, the binding signal was 1.04 RPM ratio (pull-down/input). “GATGATTGTTCTCCCAGCTGATGAATTCGTCCTATCGAGTAAACAAATTTTCCTAATCTTTCTGTTCAAGCGCCATCTAC” was tested, and the binding signal was 0.835 RPM ratio (pull-down/input). “GATGATTGTTCTCCCAGCTGATGAATTCTGTAAATCGAGTAAACAAATTTTCCTAATCTTTCTGTTCAAGCGCCATCTAC” was tested, and the binding signal was 1.18 RPM ratio (pull-down/input). For “GATGATTGTTCTCCCAGCTGATGAATTCTACACATCGAGTAAACAAATTTTCCTAATCTTTCTGTTCAAGCGCCATCTAC”, the binding signal was 1.06 RPM ratio (pull-down/input). With “GATGATTGTTCTCCCAGCTGATGAATTGGTTGTTTCGAGTAAACAAATTTTCCTAATCTTTCTGTTCAAGCGCCATCTAC” the binding signal was 1.45 RPM ratio (pull-down/input). “GATGATTGTTCTCCCAGCTGATGAATTATTTTTGTCGAGTAAACAAATTTTCCTAATCTTTCTGTTCAAGCGCCATCTAC” was tested, and the binding signal was 1.37 RPM ratio (pull-down/input).
